In the supplement of paper PMC10981050:
“And” between values parts separate entries of the source, which are not always exact repeats. Equal values may be shown once. Where a name gives a salt, the structure may show the parent alone.

What was measured:
Test in all cases: cell viability relative to vehicle control; higher = less cytotoxic
Conditions in all cases: 10 µM
K562 = system: K562
In short: (§1)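 CRISPR-edited mutant clones and isogenic wild-type clones from four leukaemia lines were screened against Selleck bioactive, kinase and epigenetic probe libraries, with identity-inconsistent compounds excluded. Each compound was acoustically dispensed at a single 10 µM dose into 384-well plates holding 2000 cells in 50 µL medium per well. After 48 h the supernatant was removed and CellTiter-Glo luminescence was read. Viability was expressed as percent of the on-plate vehicle control and analysed in Genedata Screener.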

MARIMO = system: MARIMO
In short: as §1

MOLM14 = system: MOLM14
In short: as §1

OCI-AML2 = system: OCI-AML2
In short: as §1

| Compound | cell viability (K562; SRSF2 genotype: SRSF2 P95H/wt) | cell viability (K562; SRSF2 genotype: SRSF2 wt/wt) [%] | cell viability (MARIMO; SRSF2 genotype: SRSF2 P95H/wt) [%] | cell viability (MARIMO; SRSF2 genotype: SRSF2 wt/wt) [%] | cell viability (MOLM14; SRSF2 genotype: SRSF2 P95H/wt) [%] | cell viability (MOLM14; SRSF2 genotype: SRSF2 wt/wt) [%] | cell viability (OCI-AML2; SRSF2 genotype: P95H/wt) [%] | cell viability (OCI-AML2; SRSF2 genotype: wt/wt) [%] |
| --- | --- | --- | --- | --- | --- | --- | --- | --- |
| O=C1C(=O)c2ccccc2C(O)=C1C1CCC(c2ccc(Cl)cc2)CC1 (stereo not given) [Atovaquone (Atavaquone)] | 87.9% and 81.8% | 79.7 | 87.9 | 95.8 | 84.7 | 88.7 | 84.8 | 90.1 |
| CC(=O)Oc1ccccc1C(=O)O.CC(=O)Oc1ccccc1C(=O)O.NC(N)=O [Carbasalate Calcium] | 105% and 106% | 102 | 104 | 105 | 104 | 103 | 102 | 97.8 |
| CC(=O)OC(C)(C)CCC(=O)[C@](C)(O)[C@H]1[C@H](O)C[C@@]2(C)[C@@H]3CC=C4[C@@H](C[C@H](O)[C@@H](O)C4(C)C)[C@]3(C)C(=O)C[C@]12C [Curcurbitacin IIA] | 67.7% and 75.2% | 77.4 | 80.9 | 87.6 | 34.7 | 22.4 | 21.4 | 28.8 |
| Cc1cc(C)nc(NS(=O)(=O)c2ccc(N)cc2)n1 [Sulfamethazine Sodium Salt] | 105% and 99.9% | 102 | 106 | 106 | 100 | 106 | 88.5 | 113 |
| CCCCCCCC(=O)N[C@H](CN1CCCC1)[C@H](O)c1ccc2c(c1)OCCO2 [Eliglustat (Tartrate)] | 95.2% and 103% | 99.4 | 91.1 | 89.7 | 90 | 99.9 | 94 | 97.1 |
| Cc1cnc(NC(=O)Nc2cc(Br)c(C)cc2OC[C@@H]2CNCCO2)cn1 | 8.35% and 7.58% | 8.76 | 20.6 | 8.01 | 10.8 | 6.96 | 12.8 | 12.1 |
| O=C(NO)c1ccc(CC(=O)N(CCO)c2ccccc2)cc1 | 87.2% and 92.2% | 86.2 | 78.9 | 90.4 | 71.9 | 73.6 | 77.2 | 81.6 |
| CC12CCC(CC1=O)C2(C)C (stereo not drawn) [(+)-Camphor] | 94.2% and 102% | 101 | 96.2 | 99.9 | 99.3 | 99.8 | 103 | 92.2 |
| O=c1cc[nH]c(=S)[nH]1 [2-Thiouracil] | 101% and 103% | 100 | 98.6 | 109 | 106 | 106 | 107 | 104 |
| Cc1ccc(-c2csc(NC(=O)c3ccccc3)n2)c(C)c1 | 80.3% and 83.3% | 81.5 | 76.2 | 81 | 94.1 | 92.7 | 63.8 | 66.8 |
| N#C[C@@H]1C[C@@H]2C[C@@H]2N1C(=O)[C@@H](N)C12CC3CC(CC(O)(C3)C1)C2 | 107% and 99.7% | 107 | 97.6 | 88.9 | 96.7 | 99.5 | 96.6 | 108 |
| Cc1c(NC(=O)OC[C@@H]2COCCN2)cn2ncnc(Nc3ccc4c(cnn4Cc4cccc(F)c4)c3)c12 | 75.3% and 73.2% | 71.7 | 76.4 | 79.8 | 63.8 | 69.6 | 68.7 | 64.8 |
| C=C[C@](C)(O)CC[C@@H]1[C@@]2(C)CCCC(C)(C)[C@@H]2CC[C@@]1(C)O [Sclareol] | 93.2% and 93.5% | 95.6 | 94.5 | 94.3 | 106 | 103 | 89.2 | 85.1 |
| C[C@H](CCC(=O)O)[C@H]1CC[C@H]2[C@@H]3C[C@H](O)[C@@H]4C[C@H](O)CC[C@]4(C)[C@H]3CC[C@]12C [Hyodeoxycholic acid (HDCA)] | 92.5% and 93.9% | 88.6 | 87.5 | 94.3 | 93.5 | 97.5 | 93.1 | 97.4 |
| O=C1c2ccccc2C(=O)c2c1ccc(O)c2O [Alizarin] | 101% and 104% | 101 | 103 | 99.5 | 97 | 102 | 101 | 93 |
| COc1cc(NS(=O)(=O)c2ccc(N)cc2)nc(OC)n1 [SulfadiMethoxine sodium] | 106% and 100% | 111 | 100 | 105 | 106 | 107 | 102 | 118 |
| CCCCCCCCCC[C@H](C(=O)O)[C@]1(C(=O)O)CCC(=O)O1 [Spiculisporic Acid] | 107% and 103% | 103 | 104 | 107 | 98.8 | 110 | 95.5 | 103 |
| C[C@@H]1C[C@H]2[C@@H]3CCC4=CC(=O)C=C[C@]4(C)[C@@]3(F)[C@@H](O)C[C@]2(C)[C@@]1(O)C(=O)CO [Dexamethasone] | 99.7% and 95.1% | 92.8 | 106 | 99.8 | 95.4 | 90.6 | 98.2 | 103 |
| Cc1ncc(CO)c(CO)c1O [Pyridoxine] | 98.2% and 103% | 97.3 | 107 | 96.3 | 101 | 102 | 106 | 99.6 |
| Cc1ccccc1N=Nc1ccc(NC(=O)c2ccnn2C)c(C)c1 | 84.3% and 77.9% | 88 | 82.3 | 87.2 | 102 | 95 | 73.1 | 74.5 |

| Compound | cell viability (K562; SRSF2 genotype: SRSF2 P95H/wt) | cell viability (K562; SRSF2 genotype: SRSF2 wt/wt) [%] | cell viability (MARIMO; SRSF2 genotype: SRSF2 P95H/wt) [%] | cell viability (MARIMO; SRSF2 genotype: SRSF2 wt/wt) [%] | cell viability (MOLM14; SRSF2 genotype: SRSF2 P95H/wt) [%] | cell viability (MOLM14; SRSF2 genotype: SRSF2 wt/wt) [%] | cell viability (OCI-AML2; SRSF2 genotype: P95H/wt) [%] | cell viability (OCI-AML2; SRSF2 genotype: wt/wt) [%] |
| --- | --- | --- | --- | --- | --- | --- | --- | --- |
| CC(C)n1nc(-c2cc3cc(O)ccc3[nH]2)c2c(N)ncnc21 [Torkinib (PP242)] | 21.2% and 25.5% | 21.9 | 23.1 | 23 | 12.8 | 9.03 | 9.37 | 15.1 |
| O=C1CCc2ccccc2O1 [Dihydrocoumarin] | 95.7% and 98.2% | 94.4 | 94.5 | 105 | 105 | 102 | 93.6 | 100 |
| OC[C@H]1O[C@@](CO)(OC[C@@]2(OC[C@@]3(O[C@H]4O[C@H](CO)[C@@H](O)[C@H](O)[C@H]4O)O[C@H](CO)[C@@H](O)[C@@H]3O)O[C@H](CO)[C@@H](O)[C@@H]2O)[C@@H](O)[C@@H]1O [Nystose] | 106% and 101% | 111 | 100 | 101 | 106 | 100 | 106 | 102 |
| CN(C)c1ccc2c(c1)Sc1cc(N(C)C)ccc1N2 [TRx0237 (LMTX) mesylate] | 35.5% and 35.7% | 20.9 | 20.4 | 18.9 | 5.72 | 2.96 | 6.33 | 10.7 |
| c1cc(CN2CCCNCCNCCCNCC2)ccc1CN1CCCNCCNCCCNCC1 [Plerixafor] | 93.9% and 99.1% | 99.1 | 96.2 | 100 | 94.8 | 94.7 | 103 | 96.9 |
| OCCc1c[nH]c2ccccc12 [Tryptophol] | 102% and 92.7% | 94.7 | 100 | 110 | 97.8 | 99.4 | 90.5 | 111 |
| COC1=C(OC)C(=O)C(CCCCCCCCCCO)=C(C)C1=O [Idebenone] | 78.7% and 86.7% | 86.9 | 85.6 | 89.6 | 88 | 88.7 | 68.8 | 75.2 |
| C#Cc1cccc(Nc2ncnc3cc4c(cc23)OCCOCCOCCO4)c1 [Icotinib] | 96.1% and 94% | 94.2 | 92.4 | 98.3 | 92.3 | 98.4 | 94.9 | 94.5 |
| CC(=O)O[C@H]1C(=O)[C@@]2(C)[C@H]([C@H](OC(=O)c3ccccc3)[C@]3(O)C[C@H](OC(=O)[C@H](O)[C@@H](NC(=O)c4ccccc4)c4ccccc4)C(C)=C1C3(C)C)[C@]1(OC(C)=O)CO[C@@H]1C[C@@H]2O [Paclitaxel (Taxol)] | 24.2% and 40.5% | 35.7 | 7.78 | 4.98 | 9.66 | 2.55 | 7.7 | 12.1 |
| C[C@@H]1C/C=C/C=C/C=C/C=C/[C@H](O[C@@H]2O[C@H](C)[C@@H](O)[C@H](N)[C@@H]2O)C[C@@H]2O[C@](O)(C[C@@H](O)C[C@H]3O[C@@H]3/C=C/C(=O)O1)C[C@H](O)[C@H]2C(=O)O [Natamycin] | 102% and 105% | 102 | 100 | 105 | 98.5 | 104 | 101 | 110 |
| O=c1cc(-c2ccc(O)cc2)oc2c([C@@H]3O[C@H](CO)[C@@H](O)[C@H](O)[C@H]3O)c(O)cc(O)c12 [Vitexin] | 109% and 103% | 101 | 108 | 107 | 101 | 105 | 103 | 107 |
| CC(=O)OCC=Cc1ccccc1 [Cinnamyl acetate] | 98.4% and 95.9% | 104 | 99.4 | 95.9 | 101 | 102 | 101 | 111 |
| O=C(O)C=CCCCCCCCO [Royal jelly acid] | 103% and 104% | 102 | 104 | 105 | 98.5 | 102 | 110 | 112 |
| CCN(CC)CC#CCOC(=O)C(O)(c1ccccc1)C1CCCCC1 (stereo not given) [Oxybutynin (Ditropan)] | 97.7% and 102% | 104 | 82.9 | 95.9 | 83.5 | 100 | 91.8 | 87 |
| CC(C)NCC(O)COc1ccc(CCOCC2CC2)cc1 (stereo not given) [Betaxolol hydrochloride (Betoptic)] | 97.5% and 96.6% | 94.3 | 103 | 107 | 99.5 | 99.7 | 91.2 | 99.6 |
| Cc1ccc(CNc2ncnc3ccc(-c4ccc(CO)o4)cc23)o1 | 97.3% and 96.8% | 101 | 90 | 95.8 | 81.7 | 94.2 | 77.5 | 84.3 |
| CN1CCN(Cc2ccc(NC(=O)Nc3ccc(Oc4ccnc(N)n4)cc3)cc2C(F)(F)F)CC1 | 31.7% and 37.7% | 22.2 | 6.8 | 2.68 | 1.79 | 0.67 | 1.64 | 10.3 |
| O[C@H]1[C@H]2c3cc4c(cc3CN3CCC(=C[C@@H]1O)[C@H]23)OCO4 [Lycorine hydrochloride] | 18.7% and 26.8% | 28.4 | 22.9 | 21 | 20.3 | 7.64 | 0.76 | 2.07 |
| COc1cc(C[C@@H](CO[C@@H]2O[C@H](CO)[C@@H](O)[C@H](O)[C@H]2O)[C@H](CO[C@@H]2O[C@H](CO)[C@@H](O)[C@H](O)[C@H]2O)Cc2ccc(O)c(OC)c2)ccc1O [Secoisolariciresinol diglucoside] | 96.7% and 93.6% | 98.9 | 90 | 101 | 101 | 98.5 | 96.8 | 104 |
| COc1cc(-c2oc3cc(O)cc(O)c3c(=O)c2O)ccc1O [Isorhamnetin] | 87.2% and 88.3% | 86.6 | 83.4 | 92.4 | 71.8 | 79.4 | 81.1 | 89 |
